Laboratory results taken from ChEMBL document CHEMBL3988442, “University of Dundee, Small-Polar-MMV Screening Library” (2021).
Hit rate of the full screen: of about 48,000 compounds, about 13,000 (27%) showed an effect of 50% or more. The list shows a part of the results.

What follows are molecules tested on Wolbachia pipientis (assay: Anti-Wolbachia Cell-Based Screen). Details: 5 µM.
Assay type: functional
Design: scale not given: in the data most compounds retested in dose-response had high values
In the case of Cc1sc(NC(=O)CN(C)S(C)(=O)=O)c(C#N)c1C, the “Percent Effect” value is reported as 5.3%.
In the case of O=C(CC1CC1)N1CCC2(CC1)C(=O)NCCN2Cc1ccccc1, the “Percent Effect” value is reported as -11.42%.
COC1CCN(C(=O)c2csc(-c3ccccc3F)n2)CC1 was tested, and the “Percent Effect” value was 15.42%.
COc1c(C2CCCN2Cc2c(C)noc2C)c(C)nn1C (centres undefined) was tested, and the “Percent Effect” value was -0.2322%.
In the case of COc1c(CNC2CCN(c3ncccn3)CC2)c(C)nn1C, the “Percent Effect” value is reported as 109.2%.
For Cc1noc(C)c1C(=O)N1CCCC(c2nccn2Cc2cscn2)C1 (centres undefined), the “Percent Effect” value was -18.15%.
For CC(NC(=O)C(C)(C)C#N)c1ccc(OCC2CC2)c(F)c1 (centres undefined), the “Percent Effect” value was 5.136%.
In the case of CCC(CO)N(Cc1ccsc1)Cc1cccc(O)c1 (centres undefined), the “Percent Effect” value is reported as 4.07%.
For FC(F)(F)c1ccc(-c2c[nH]c([C@@H]3COCCN3)n2)cc1, the “Percent Effect” value was -4.53%.
With COc1ncc(NS(=O)(=O)c2cccc(C)c2)c(OC)n1 the “Percent Effect” value was 20.6%.
With O=C(Nc1cnn(CCN2CCOCC2)c1)c1cc(F)ccc1F the “Percent Effect” value was -10.74%.
Cc1ccc(F)cc1CC(=O)N1CC[C@@]2(O)CCNC[C@H]2C1 was tested, and the “Percent Effect” value was -17.57%.
In the case of Cc1ncsc1C(=O)N1CC[C@@H]2[C@@H](CC1)OCCN2c1cccnc1, the “Percent Effect” value is reported as -15.36%.
Cc1ccn(-c2ccccc2NCc2cccnc2)n1 was tested, and the “Percent Effect” value was -3.836%.
CC(C)N(CC(N)=O)Cc1cccc(Br)c1 was tested, and the “Percent Effect” value was -7.902%.
With Cc1cccnc1C(Cc1ccsc1)NC(=O)Cn1cccnc1=O (centres undefined) the “Percent Effect” value was 151.6%.
In the case of COc1ncccc1CNC(=O)NCCNC(=O)c1ccco1, the “Percent Effect” value is reported as 0.6647%.
In the case of O=C(NCc1ccccn1)[C@H]1COC[C@H]2CN(c3ncccn3)C[C@H]21.O=C(O)C(F)(F)F.O=C(O)C(F)(F)F, the “Percent Effect” value is reported as 6.701%.
With CN(Cc1cccnc1N)Cc1cccc2ncccc12 the “Percent Effect” value was 108.3%.
For CCN(Cc1ccc2c(c1)OCO2)C(=O)CCc1c(C)nc(C)[nH]c1=O, the “Percent Effect” value was -8.876%.
With COCCN1CCO[C@@H]2CN(Cc3ccc(C)s3)C[C@@H]2C1.O=C(O)C(F)(F)F.O=C(O)C(F)(F)F the “Percent Effect” value was -5.835%.
In the case of Cc1ccoc1C(=O)N1CCC(n2cc(-c3ccsc3)nn2)CC1, the “Percent Effect” value is reported as -24.55%.
For CC(C)c1nn(C)c(Cl)c1CNCC(O)c1cccc(F)c1.Cl (centres undefined), the “Percent Effect” value was 10.68%.
COCCNC(=O)Nc1ccc(-n2cncn2)c(F)c1 was tested, and the “Percent Effect” value was -15.63%.
In the case of COc1ccc2c(c1)CN(C)C(=O)CCN2CC(O)C(F)(F)F (centres undefined), the “Percent Effect” value is reported as 104.6%.
Cc1ccc2oc(C(=O)N3CCCC(c4noc(C)n4)C3)cc2n1 (centres undefined) was tested, and the “Percent Effect” value was -6.015%.
With COCC1Cn2nnc(-c3cnn(C)c3)c2CN1Cc1ccc(C)o1 (centres undefined) the “Percent Effect” value was 87.7%.
In the case of CNC(=O)CN1CCC(NC(=O)N(C)Cc2cc(C)on2)CC1, the “Percent Effect” value is reported as 7.433%.
With COc1ncccc1CNC(=O)Nc1ccc(N(C)C)nc1 the “Percent Effect” value was 102.4%.
With CS(=O)(=O)N1CCOC2(CCCC2)C1 the “Percent Effect” value was -2.404%.
CN1CCCN(C(C(=O)O)c2ccc3c(c2)OCO3)CC1 (centres undefined) was tested, and the “Percent Effect” value was -6.004%.
With Cc1nonc1C1CCCN1C(=O)c1cc2n(n1)CCCNC2 (centres undefined) the “Percent Effect” value was -3.031%.
For CCN1CCN(C(=O)c2cc(NC(=O)c3ccccc3)n(C)n2)CC1, the “Percent Effect” value was 93.08%.
With COCCCNC(=O)Nc1ccc(F)c(C(N)=O)c1 the “Percent Effect” value was 133.6%.
For O=C(CCNCc1cccc(O)c1)N1CCc2sccc2C1, the “Percent Effect” value was 2.464%.
COc1ccc(CNC[C@H]2COCc3nc4cccnc4n32)cc1 was tested, and the “Percent Effect” value was -4.105%.
For COCCN1CCC(CNC(=O)Nc2ccc(F)c(Cl)c2)C1 (centres undefined), the “Percent Effect” value was -3.47%.
With O=C(NC(C1CC1)C1CC1)c1cccc[n+]1[O-] the “Percent Effect” value was 1.029%.
With Cc1cc(NCc2cc3n(n2)CCCN(C(=O)C2CCC2)C3)nc(N)n1 the “Percent Effect” value was 111.3%.
COc1cc2c(nn1)CCN(Cc1noc(-c3ccccc3)n1)C2 was tested, and the “Percent Effect” value was -2.709%.
In the case of CN1CC(=O)N(c2cccc(F)c2)CC12CCN(Cc1nccs1)C2.O=C(O)C(F)(F)F.O=C(O)C(F)(F)F (centres undefined), the “Percent Effect” value is reported as -3.054%.
In the case of CCN1Cc2ccccc2CC2(CCN(C)CC2)C1=O, the “Percent Effect” value is reported as 106.4%.
In the case of CC(C)c1nc(C2CCCN2CC(=O)Nc2ccc(Cl)cn2)no1 (centres undefined), the “Percent Effect” value is reported as -4.076%.
CN1CCN(Cc2cnc3n2CCN(CCc2ccccc2)C3)CC1.O=C(O)C(F)(F)F.O=C(O)C(F)(F)F.O=C(O)C(F)(F)F was tested, and the “Percent Effect” value was 127%.
Cc1ccc(CNC(=O)c2ccc(S(=O)(=O)N3C[C@@H]4C[C@H]3CN4)cc2)o1 was tested, and the “Percent Effect” value was 13.35%.
For CC(NC(=O)N1CCc2ccccc2C1)c1nncn1C (centres undefined), the “Percent Effect” value was -2.02%.
With Cc1ccc(C2(CN3CCN(Cc4cn(C)nc4C)CC3)CC2)cc1.Cl the “Percent Effect” value was 115.4%.
For Cc1cc(NC(=O)CCN2CCCCC2Cn2cncn2)no1 (centres undefined), the “Percent Effect” value was 123.3%.
In the case of CC(C)(C)NS(=O)(=O)c1ccccc1CNCc1cccc(O)c1, the “Percent Effect” value is reported as -1.047%.
In the case of Cc1nn(C)c(C)c1CN(C)C(=O)C1COc2ccccc2C1 (centres undefined), the “Percent Effect” value is reported as -11.47%.
In the case of Cc1cccc(CN2CCN(C(=O)c3ccc(C)[nH]c3=O)CC2)c1, the “Percent Effect” value is reported as -0.706%.
CCn1ccnc1CN1CCCC(CO)(Cc2cccc(Cl)c2)C1 (centres undefined) was tested, and the “Percent Effect” value was -3.247%.
In the case of CC(C)CC(NS(C)(=O)=O)C(=O)N(C)Cc1nnc2n1CCC2 (centres undefined), the “Percent Effect” value is reported as -5.124%.
With CCN(CC)CC[C@H]1CN(C(=O)C(C)(C)C)CC[C@H]1CC(=O)O the “Percent Effect” value was -8.739%.
With O=C(NCCn1cccc1)C(c1cccnc1)N1CCCC1 (centres undefined) the “Percent Effect” value was 4.567%.
In the case of CCC(C)(NCC(=O)NC(C)C)c1nc(C)cs1 (centres undefined), the “Percent Effect” value is reported as 4.424%.
For Cc1cc(CS(=O)(=O)c2ccccc2)no1, the “Percent Effect” value was -12.79%.
With O=C(NCc1cccnc1N1CCCCC1)c1ccc2cc[nH]c2c1 the “Percent Effect” value was 88.22%.
CN(CC(=O)Nc1cccnc1)C1CCCN(c2cccnn2)C1 (centres undefined) was tested, and the “Percent Effect” value was 85.32%.
O=C(CN1CCN(CCO)CC1)NCc1ccc(Cl)s1 was tested, and the “Percent Effect” value was -5.807%.
CC(C(=O)NCC(C)(C)c1ccc2c(c1)OCO2)n1ccnc1 (centres undefined) was tested, and the “Percent Effect” value was 97.89%.
CN(C)CCN(Cc1ccsc1)C(=O)C1=NNC(=O)CC1 was tested, and the “Percent Effect” value was -24.72%.
In the case of COc1cc2c(nn1)CCN(Cc1nnc(Cc3ccccc3)o1)C2, the “Percent Effect” value is reported as 16.22%.
Cc1noc(Cl)c1CC(=O)NCC(C)(O)c1ccc(F)cc1F (centres undefined) was tested, and the “Percent Effect” value was 5.104%.
With CCCS(=O)(=O)NCCn1ccc(-c2cccs2)n1 the “Percent Effect” value was 29.12%.
CCN(CC)Cc1nc2c(o1)CN(S(=O)(=O)c1cccs1)C2.O=C(O)C(F)(F)F was tested, and the “Percent Effect” value was 103.4%.
In the case of Cc1ccc2c(c1)CN(C(=O)c1cnc(C)cn1)C(CN(C)C)CO2.Cl (centres undefined), the “Percent Effect” value is reported as 102.7%.
NS(=O)(=O)CCNC(=O)CCc1cc(Br)cs1 was tested, and the “Percent Effect” value was 1.171%.
CC(C)COCC(NC(=O)CSc1nnc[nH]1)c1ccco1 (centres undefined) was tested, and the “Percent Effect” value was 34.68%.
For CNC(=O)CNC1CC2(CCN(c3ncccn3)CC2)c2ccccc21.O=C(O)C(F)(F)F.O=C(O)C(F)(F)F (centres undefined), the “Percent Effect” value was -16.8%.
For CC(C)c1nc(CCN(C)c2nccc(N3CCCC(O)C3)n2)no1 (centres undefined), the “Percent Effect” value was 96.48%.
COC(=O)N1CC2=CC(C)(C)COc3ccc(OC)c(c32)C1 was tested, and the “Percent Effect” value was 125.4%.
For COc1cccc(-c2ncc(CN3C[C@@H]4CC[C@H](C3)N(C)C4=O)s2)c1, the “Percent Effect” value was 4.635%.
In the case of Cc1[nH]ncc1CCCNC(=O)Nc1ccccc1, the “Percent Effect” value is reported as -6.052%.
With CN(C)CCN1CC[C@H]2[C@@H]1CCN2Cc1ccc2c(c1)OCO2 the “Percent Effect” value was -11.21%.
With O=C(O)C(F)(F)F.O=S(=O)(C1CC1)N1CCn2cc(CNc3ccccn3)nc2C1 the “Percent Effect” value was -1.604%.
In the case of CCc1ncc(CN(C)C2CCN(c3sccc3C#N)C2=O)s1 (centres undefined), the “Percent Effect” value is reported as 0.715%.
With O=C(O)C(F)(F)F.O=C([C@@H]1CC[C@@H]2[C@@H](CCN2CCOCc2ccccc2)O1)N1CCCC1 the “Percent Effect” value was -30.56%.
With CNC(=O)[C@@H]1C[C@@H](N)CN1Cc1cc2cc(C)cc(C)c2[nH]c1=O the “Percent Effect” value was 3.33%.
For CCOCC1CN(CCOc2ccc(Cl)cc2)Cc2c1cnn2C.O=C(O)C(F)(F)F.O=C(O)C(F)(F)F (centres undefined), the “Percent Effect” value was -5.642%.
For Cc1ccc(C(NC(=O)Cc2nc3ncccn3n2)C2CC2)cc1 (centres undefined), the “Percent Effect” value was -15.47%.
In the case of CC(=O)N1CCC(c2nccnc2CNC(=O)c2cc[nH]n2)CC1, the “Percent Effect” value is reported as 109.1%.
With CC(C)CCN1CCCC12Cc1ccccc1CNC2=O (centres undefined) the “Percent Effect” value was 106.1%.
For CCS(=O)(=O)CC(=O)Nc1cccc2c1CN(CC(C)C)C2, the “Percent Effect” value was -13.69%.
With CC(C)N(Cc1c[nH]nc1-c1ccc2c(c1)OCO2)Cc1nccn1C the “Percent Effect” value was -1.902%.
For CCc1cnc(N2CC3(CCN(C(=O)c4ccoc4)C3)C2)nc1, the “Percent Effect” value was -9.292%.
With Cc1nc(NC(=O)NC2CC(=O)N(C)C2)nn1C(C)C (centres undefined) the “Percent Effect” value was -15.27%.
In the case of CCNC(=O)N(Cc1ccoc1)C1CCCCC1, the “Percent Effect” value is reported as -0.3193%.
CN(C)C(=O)CCC(=O)NCc1cccnc1-n1cnc2ccccc21 was tested, and the “Percent Effect” value was -4.725%.
Cc1noc(C)c1CN(C)C(=O)NC1CCN(C2CC2)CC1 was tested, and the “Percent Effect” value was -39.67%.
O=C(NCC1CC1)C1CN(C(=O)c2ccco2)CC12CCOCC2 (centres undefined) was tested, and the “Percent Effect” value was -3.478%.
In the case of COc1c(C2CCCN2C(=O)Cc2c(C)noc2C)c(C)nn1C (centres undefined), the “Percent Effect” value is reported as -5.371%.
O=C(NCc1ccccc1F)NC1CCCN(c2ncccn2)C1 (centres undefined) was tested, and the “Percent Effect” value was 7.135%.
In the case of Cc1nn(C)c(C)c1CN(Cc1cccn1-c1ncccn1)C(C)C, the “Percent Effect” value is reported as -15.44%.
Cc1cc(C)nc(CN2CCOC(c3ccc(Cl)cc3)C2)n1 (centres undefined) was tested, and the “Percent Effect” value was -0.4936%.
CN(CCc1ccccn1)C(=O)C1Cc2ccccc2CN1C (centres undefined) was tested, and the “Percent Effect” value was 6.694%.
With O=C(c1ccc(=O)[nH]n1)N1CCc2ccccc21 the “Percent Effect” value was 6.411%.
In the case of CC(C)C1=NOC2(CCN(C(=O)C3CCCC3)CC2)C1, the “Percent Effect” value is reported as 98.86%.
In the case of Cc1cc(CN2CC[C@H]3[C@H]2CCN3CC(=O)N(C)C)oc1C.O=C(O)C(F)(F)F.O=C(O)C(F)(F)F, the “Percent Effect” value is reported as -40.85%.
